Measured values: PubChem BioAssay AID624330 (Southern Research Specialized Biocontainment Screening …, 2012)
Screen size: about 340,000 compounds; about 2,100 (0.62%) were called active.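 Rule for the calls: active = first-screen hits whose inhibition reached a set limit at any dose in the follow-up dose series; inconclusive = inhibition above the set first-screen limit but never retested; inactive = the rest.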 Not all results are given here. Measured potencies and affinities stand elsewhere.

biological target: Rac GTPase-activating protein 1 (Homo sapiens) (UniProt Q9H0H5); test: blockers of MgcRacGAP-driven Rac1 GTP hydrolysis – biochemical, ADP Hunter fluorescence, primary and confirmatory, confirmation (AID 624330); details: MgcRacGAP-stimulated Rac1 GTP hydrolysis, at 30 µM, stronger effect = higher value, GST-tagged Rac1 F28L mutant substrate;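 note: fluorescence reports GDP produced by GAP-driven GTP hydrolysis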
Sequence (Q9H0H5 whole entry, looked up): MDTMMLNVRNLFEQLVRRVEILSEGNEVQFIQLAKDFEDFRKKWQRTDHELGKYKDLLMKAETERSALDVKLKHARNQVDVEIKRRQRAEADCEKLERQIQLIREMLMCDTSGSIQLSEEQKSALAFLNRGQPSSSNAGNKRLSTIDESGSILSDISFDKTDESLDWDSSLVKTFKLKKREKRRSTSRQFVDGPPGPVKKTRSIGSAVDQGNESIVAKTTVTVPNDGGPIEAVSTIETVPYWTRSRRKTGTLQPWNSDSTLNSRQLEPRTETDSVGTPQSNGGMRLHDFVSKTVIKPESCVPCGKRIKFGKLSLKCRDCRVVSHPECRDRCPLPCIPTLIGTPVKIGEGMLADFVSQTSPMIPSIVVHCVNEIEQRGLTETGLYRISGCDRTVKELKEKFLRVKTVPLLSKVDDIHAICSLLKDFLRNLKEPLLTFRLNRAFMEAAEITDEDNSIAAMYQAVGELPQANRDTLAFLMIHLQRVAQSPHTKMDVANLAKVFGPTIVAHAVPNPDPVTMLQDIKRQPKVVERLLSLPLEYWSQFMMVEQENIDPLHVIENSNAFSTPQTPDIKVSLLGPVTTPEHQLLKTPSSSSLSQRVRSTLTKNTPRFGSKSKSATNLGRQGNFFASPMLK

inhibition, inactive:
Cn1c(/N=C/c2ccccc2[N+](=O)[O-])nc2ccccc21 2.88%
CC(=O)N1CCC(N(CCN2CCOCC2)C(=S)Nc2cc(C)cc(C)c2)CC1 9.32%
Cc1ccc2cc(CN(CC(C)C)S(=O)(=O)c3cccc4nonc34)c(=O)[nH]c2c1 9.22%
CC(/C=C/C=C/c1ccccc1)=N/NC(=O)C(O)c1ccccc1 (stereo unspecified) 13.5%
C=COCCCNc1ncnc2sc(-c3ccccc3)cc12 23.7%
OCCOCCNc1ncnc2sc(-c3ccccc3)cc12 23%
O=C(NCCCN1CCCC1)c1ccc2c(c1)N(Cc1ccc(F)cc1)C(=O)c1ccccc1S2=O (stereo unspecified) 6.31%
CSc1n[nH]c(NCc2ccc(C)cc2)n1 -0.45%
CC(C)(C)c1nc(N)nc(=O)[nH]1 4.68%
Nc1nc(N)c2[nH]c(-c3ccccc3)nc2n1 6.78%
COc1cc(O)c2c(c1)COC2=O 4.96%
C=CCc1cc(OC)ccc1OCCON1C(=O)CCC1=O 8.6%
CN(C)c1cccc(C(=O)OCC(=O)NC(=O)NCc2ccccc2)c1 -0.47%
CCOC(=O)c1cnc(Nc2ccccc2)nc1C(F)(F)F 1.7%
Cc1c(N=Cc2ccc(-c3ccc(Cl)cc3)o2)c(=O)n(-c2ccccc2)n1C 3.54%
O=C(Cc1cccc(C(F)(F)F)c1)OCN1C(=O)c2ccccc2C1=O 4.25%
CCS(=O)(=O)c1ccc(O)c(NC(=O)CCCC(=O)O)c1 13.8%
CCCCCC(=O)Nc1cc(S(=O)(=O)N2CCCCC2)ccc1N1CCCCC1 9.51%
Cc1ccc(-c2nc(CS(=O)(=O)CC(=O)NCc3cccc(F)c3)c(C)o2)cc1 7.24%
CC#C[C@@H](CC)c1ccc2ccn(C)c2c1 9.11%
O=C1c2c(O)cccc2C(C2OC(CO)[C@@H](O)[C@H](O)[C@H]2O)c2cc(CO)cc(O)c21 (stereo partly specified) 11.8%
O=C1c2cc(CO)cc(O)c2C(=O)c2c(O[C@@H]3OC(CO)[C@@H](O)[C@@H](O)[C@@H]3O)cccc21 (stereo partly specified) 7.99%
Cc1ccc2c(C(=O)N3CCN(c4ccccc4)CC3)cc(-c3cccnc3)nc2c1C 6.48%
COC(=O)CC1SC(=O)NC1=Nc1ccc(OC)cc1 (stereo unspecified) 6.86%
COC(=O)CC1SC(=O)NC1=Nc1ccc(C)cc1 (stereo unspecified) 8.37%
Cc1cc(Nc2ccccc2Cl)n2nnnc2n1 2.54%
COC(=O)CSc1nc(N)c2c3c(sc2n1)C(c1ccccc1)SC(c1ccccc1)C3 (stereo unspecified) 6.76%
O=C1C(=O)c2ccc(-c3ccccc3)cc2-c2ccccc21 7.95%
O=C1C(=C(O)c2ccccc2)C(=O)c2ccccc21 8.92%
COc1ccc(N(CC(=O)Nc2ccccc2F)S(=O)(=O)c2ccc(OC)c(OC)c2)cc1 -10.3%
COc1ccc(C(=O)Nc2cccc3nc(C)ccc23)cc1OC 12.2%
CN(C)Cc1c(O)ccc2occ(C(=O)c3ccccc3)c12 6.64%
Cc1ccc(C(=O)c2coc3ccc(O)c(Cl)c23)cc1 16%
COc1ccc(NC(=O)COc2ccc3c(c2)OCO3)cc1 6.39%
COc1cccc(CN2CC(C(=O)NC3CCCCCC3)CCC2=O)c1 (stereo unspecified) 2.79%
CC(C)c1ccccc1OCC(O)CN(CC(O)COc1cccc2ccccc12)C(C)C (stereo unspecified) 4.64%
CCN(CCNCC(O)COCc1ccc(Cl)cc1)c1cccc(C)c1 (stereo unspecified) 31.7%
C=CCOc1ccc(C(=O)Nc2ncn[nH]2)cc1 4.62%
COc1ccc(NC(=O)C2CCCO2)cc1OC (stereo unspecified) 10.4%
COc1ccc([C@@H](OC)[C@@]2(Cc3ccc(O)cc3)N=C(N)N(C)C2=O)cc1 0.02%
COc1ccc(NC(=O)c2ccccc2NC(=O)C2CCCO2)cc1 (stereo unspecified) 10.5%
CC(=Nc1ccccc1)c1sc2ccccc2c1O 19.1%
CC(=Nc1ccc(C)cc1)c1sc2ccccc2c1O 2.37%
O=c1[nH]c(SCc2ccccc2)nc2ccsc12 6.38%
O=C(NCc1ccccc1)/C(=C/c1ccccc1)NC(=O)c1ccco1 2.6%
O=C(NCc1ccccc1)/C(=C\c1ccccc1)NC(=O)c1ccco1 6.99%
COc1ccc(NC(=S)N2CCNC(=O)C2CC(=O)Nc2ccc(C)cc2)cc1 (stereo unspecified) 15.2%
O=C(CCN1CCCCC1)N/N=C/c1ccc(Br)cc1 7.98%
COc1ccc(OC)c(/C=N/NC(=O)CCN2CCN(C(c3ccccc3)c3ccccc3)CC2)c1 -2.42%
COc1ccc(/C=N/NC(=O)CN2CCCC2)cc1 -0.98%
COc1ccc(/C=N\NC(=O)CCN2CCN(c3ccccc3)CC2)cc1OC 7.5%
NNC(=O)CCN1CCN(C(c2ccccc2)c2ccccc2)CC1 -8.98%
COc1ccc(Br)cc1/C=N/NC(=O)CN1CCCCC1 14.3%
COc1cc(/C=N/NC(=O)CCN2CCN(c3ccccc3)CC2)cc(OC)c1OC 4.52%
O=C(CCN1CCN(C(c2ccccc2)c2ccccc2)CC1)N/N=C/c1ccc(O)cc1O 30.9%
CN(C)CCN(Cc1ccco1)S(=O)(=O)c1csc(C(N)=O)c1 4.25%
O=C(c1ccccn1)N1CCN(C(=O)c2ccccn2)CC1 3.69%
O=C(c1ccc(OC2CCN(CCCc3ccccc3)CC2)cc1)N1CCCC1 3.48%
NC(=O)NCC1CC1 4.2%
O=C(OCC(=O)N1N=C(c2ccc(Cl)cc2)CC1c1ccco1)c1ccccc1O (stereo unspecified) 3.05%
CC[C@]12c3[nH]c4cc(-c5ccco5)ccc4c3CCN1C(=O)[C@@H](CC(=O)NC/C=C(\C)CCC=C(C)C)C[C@@H]2C(=O)N1CCN(C(=O)C2CC2)CC1 -1.48%
O=C1CSC(c2ccco2)N1 (stereo unspecified) 0.85%
O=C(O)C1CSC(c2ccncc2)N1 (stereo unspecified) 8.95%
COc1ccc(/C=C2/C(=O)N(c3ccccc3)N=C2C)cc1OC 17.9%
C#CCOc1ccc(/C=C2/C(=O)N(c3cccc(C(=O)O)c3)N=C2C)cc1OC 31.7%
CC1=NN(c2ccccc2)C(=O)/C1=C/N(C)C 8.12%
COc1cc(C=C2C(=O)OC(C)(C)OC2=O)ccc1OCC(=O)Nc1ccccc1 4.19%
CCOc1cc(/C=C2\C(=O)N(CCC#N)N=C2C)ccc1OCC(N)=O 21.4%
COc1ccc(/C=C2/C(=O)N(c3ccccc3)N=C2C)cc1Br 1.8%
COc1ccccc1/C=C1/C(=O)N(c2ccc([N+](=O)[O-])cc2)N=C1C 4.92%
CC1=NN(c2ccccc2)C(=O)/C1=C/C=C/c1ccccc1 6.5%
O=C(C1CCN(c2nnc(N3CCCC3=O)s2)CC1)N1CCN(c2cccc(C(F)(F)F)c2)CC1 7.18%
COC(=O)c1cccc2c(C(=O)O)cc(-c3ccccc3)nc12 3.38%
c1ccc2c(c1)ccc1nnc(SCc3ccc4c(c3)OCCO4)n12 3.92%
CC(=O)OC1CC2(C)C(CCC2(O)C(C)=O)C2CCC3C(Cl)C(=O)CCC3(C)C12 (stereo unspecified) 2.5%
COCC(=O)N1C[C@H]2CON(C)[C@H]2C[C@H]1c1cccc(-c2ccccc2OC)c1 15.1%
CCOP(=O)(OCC)c1ccc2c(c1)C(=O)c1ccccc1CC2 9.38%
CCOc1ncccc1C(=O)OCc1c(F)cccc1Cl -3.89%
CC(C)(C)C(=O)Nc1c2c(nn1-c1ccc(F)cc1)CSC2 11%
CCCc1ccc2oc(C(=O)NCCN3CCCC(C(N)=O)C3)c(C)c2c1 (stereo unspecified) -11.6%
COc1ccc2ccccc2c1CNCCCN1CCOCC1 5.19%
CN1CCN(/N=C/c2nc(-c3ccccc3Cl)n3ccccc23)CC1 21.2%
CN1CCN(/N=C/c2nc(-c3cccc([N+](=O)[O-])c3)n3ccccc23)CC1 12.2%
CSc1ccc(/C=N/N2CCN(C)CC2)cc1 11.3%
O=Cc1nc(-c2ccc(Cl)cc2)n2ccccc12 -3.25%
O=Cc1nc(-c2ccccc2Cl)n2ccccc12 3.46%
CN1CCN(/N=C/c2ccc(-c3ccccc3)cc2)CC1 13.1%
CC(C)(C)c1ccc(-c2nc(C=O)c3ccccn23)cc1 -4.54%
O=C(O)/C=C/c1nc(-c2ccccc2)n2ccccc12 16.7%
CSCC[C@H](NC(=O)C1CCC(CNC(=O)[C@@H]2CCCN2C(=O)OC(C)(C)C)CC1)C(=O)O (stereo partly specified) 0.46%
Cc1ccccc1COCCN1CCN(S(=O)(=O)c2ccccc2)CCC1=O 12.5%
CC(C)Oc1ccc(C(=O)Nc2ccc([N+](=O)[O-])cc2)cc1 11.4%
Cc1cc(=O)oc2cc(NC(=O)c3ccccc3Cl)ccc12 9.35%
CCCc1c(C(=O)N/N=C/C=C/c2ccccc2)nnn1-c1nonc1N 15.9%
COc1ccc(OC(=O)c2cccc(S(=O)(=O)N3CCCC3)c2)cc1 15.8%
O=C(Oc1cccnc1)c1cc(S(=O)(=O)N2CCCCC2)ccc1Cl 2.68%
